The text below walks through data of ChEMBL document CHEMBL3988442, “University of Dundee, Small-Polar-MMV Screening Library” (2021).

Out of some 53,000 compounds screened, about 900 (1.7%) showed an effect of 50% or more. Only a selection was taken, and strong results are over-represented in it overall.

The test concerns Mycobacterium tuberculosis. In words: Cornell - Phenotypic assay to identify agents that inhibit growth of Mycobacterium tuberculosis. It counts as functional. On the set-up: scale not given: direction of the effect not stated beside the values. The note with it: 10 mM as filed; unlikely as a test dose.
On to `Cc1ccc(NC(=O)N2CCN(Cc3ccccn3)CC2)cc1Cl`, for which the “Percent Effect” value was determined as -19.48%.
Regarding `CN(C)C(=O)N1C[C@@H]2CC[C@H](C1)N(Cc1nnc(-c3ccco3)o1)C2`, the “Percent Effect” value was -11.16%.
`Nc1cccnc1N1CCN(c2ccccc2)CC1`: the “Percent Effect” value turned out to be 11.1%.
The result for `CCc1ccc(S(=O)(=O)Nc2cc(C(=O)O)c(F)cc2F)s1` reads 1.964%; that for `Cc1nc(C)c(C(=O)N2CCCC2(C)C(=O)NC2CCCC2)s1` (configuration not stated), -2.69%; that for `Br.Cc1ccc(N(CC(=O)c2ccc(Br)cc2)C2=NCCCCC2)cc1`, 102.8%.
Consider `CC(=O)Nc1nccn1Cc1ccccc1Cl`, for which the “Percent Effect” value is reported as 15.67%.
`CC(=O)N1CCCC(c2nc(N(C)C)ncc2-c2ccccc2)C1` (configuration not stated): the “Percent Effect” value stood at 12.04%.
As to `COC1COC2(CCN(Cc3ccccc3F)CC2)C1.O=C(O)C(F)(F)F` (configuration not stated), the “Percent Effect” value is listed as 10.15%.
For `COCCN1C(=O)CO[C@H]2CN(Cc3cccc(OC)c3F)C[C@@H]21`, the “Percent Effect” value was -23.69%.
On to `NC(CC1CCCC1)c1ccc(Oc2ccccc2)cc1` (configuration not stated), for which the “Percent Effect” value worked out at 105%.
For the compound `CCSc1nnc(N(CCC#N)CCC#N)s1`, the “Percent Effect” value is recorded as 19.26%.
As to `COc1cccc(OC2CN(C(=O)c3ccoc3C)C2)c1`, the “Percent Effect” value is reported as -6.916%.
The same measure for `CN1CC[C@]2(CN(CC3CC3)C[C@H]2c2ccccc2)C1=O`: -29.63%; for `O=C(CNc1cc(-n2cnnn2)ccc1F)Nc1ccccc1Cl`: 96.42%.
Regarding `CN(C(=O)Cc1cccs1)C1CCN(c2ccccn2)CC1`, the “Percent Effect” value is given as -44.78%.
With `Cc1cccc(OCc2ccc(C(=O)N3N=CCC3(O)C(F)(F)F)o2)c1` (configuration not stated), the “Percent Effect” value came out at 29.06%.
The result for `Fc1cccc(N2CCCC3(CN(Cc4cccnc4)CCO3)C2)c1.O=C(O)C(F)(F)F.O=C(O)C(F)(F)F.O=C(O)C(F)(F)F` (configuration not stated) reads 54.92%; that for `CCCn1cc(-c2ccnc(NC3CCc4ccccc4C3)n2)c(C)n1` (configuration not stated), 8.734%.
`COCC(=O)N(Cc1ccc2cc[nH]c2c1)C1CC1`: the “Percent Effect” value was 57.03%.
With `CN(Cc1ccco1)[C@@H]1CN(Cc2cccs2)C[C@@H]2CCCO[C@@H]21.O=C(O)C(F)(F)F.O=C(O)C(F)(F)F`, the “Percent Effect” value is 3.22%.
The same measure for `c1ccc(-c2cc(CN3C[C@H]4CC[C@H]3C4)on2)cc1`: 18.4%.
The result for `CN1CCOC(CNCc2coc(-c3cccc(Cl)c3)n2)C1` (configuration not stated) reads 12.33%; that for `Cc1noc(C)c1CN1C[C@@H](C(=O)O)[C@H](c2ccccc2)C1`, 23.54%; that for `CNc1nc2c(s1)C(c1c(Cl)cccc1Cl)CC(=O)N2` (configuration not stated), 107.9%.
On to `CC(=O)Cn1nc(-c2ccccc2F)ccc1=O`, for which the “Percent Effect” value is listed as 6.771%.
Regarding `CN(C)C(=O)C1(C)CN(Cc2cn(C)c3ccccc23)CCO1` (configuration not stated), the “Percent Effect” value is 34.96%.
In the case of `O=C(NCCc1ccc(Cl)s1)N1CCS(=O)(=O)CC1`, the “Percent Effect” value is 3.625%.
The result for `Cl.O=C(c1ccnc(C2CCNCC2)c1)N1CCCC1` reads -26.15%; that for `CCO[C@H]1CO[C@@]2(CCN(Cc3ccc4c(c3)OCO4)C2)C1.O=C(O)C(F)(F)F`, 22.33%.
As to `CC(=O)c1ccc(-n2c(C)cn(CCC(=O)NC(N)=O)c2=O)cc1`, the “Percent Effect” value is given as 30.44%.
For `COc1cc(C#N)ccc1OC12CCCN(CC1)C2` (configuration not stated), the “Percent Effect” value is recorded as 14.23%.
For the compound `COCCC(=O)Nc1ccnn1-c1ccccc1`, the “Percent Effect” value is given as -2.555%.
On to `O=C(OCc1ccccc1)c1cccc(NC(=O)C2COCCO2)c1` (configuration not stated), for which the “Percent Effect” value is -2.465%.
Turning to `COc1cccc(N2CCN(Cc3ccc4ccn(C)c4c3)CC2=O)c1`, the “Percent Effect” value is on record as 57.23%.
The result for `COCCNC(=O)N1CCCC(COc2ccccc2)C1` (configuration not stated) reads 32.08%; that for `COc1cc(CN2CC(=O)N(c3ccc(C)cc3)CC2C)cc(OC)c1` (configuration not stated), 47.02%; that for `O=C(NCCc1cc(N2CCOCC2)nc(NC2CC2)n1)C1CCCO1` (configuration not stated), 34.16%.
The same measure for `NC(=O)N1CCc2ncc(CNC(=O)CC3CC3)n2CC1`: -19.97%.
Consider `CN1CCN(c2nsc(-c3ccccc3)c2C#N)CC1`, for which the “Percent Effect” value is recorded as 72.37%.
The same measure for `CCc1ccc(-n2c(=O)[nH]c3nc(N4CCSCC4)ncc3c2=O)cc1`: -3.279%; for `O=C(Cc1ccccc1O)Nc1ccc(N2CCCC2)nc1`: -5.098%.
The same measure for `O=C(C1CCOC1)N1C[C@@H]2CCN(C(=O)c3cscn3)[C@@H]2C1` (some centres not stated): -35.62%; for `CS(=O)(=O)N1CCCCC1c1ccc(Nc2cnccn2)nc1` (configuration not stated): 21.12%.
With `O=C(COc1coc(CN2CCCCCC2)cc1=O)c1ccccc1`, the “Percent Effect” value came out at -10.82%.
The result for `CC(=O)N1CCN(C(=O)Nc2ccccc2Cl)[C@H]2CS(=O)(=O)C[C@H]21` reads 4.723%; that for `CCc1ccccc1OC1CN(C(=O)c2ccnc(OC)c2)C1`, 66.55%.
The same measure for `COC(=O)N1CC2=CC(C)(C)COc3ccc(OC)c(c32)C1`: 31.49%.
Consider `CCN(C(=O)c1nc2c(s1)CCCN2c1ccc(C)nn1)C(C)C`, for which the “Percent Effect” value is reported as 10.96%.
Turning to `O=C(Nc1cccc(CN2CCC(CO)CC2)c1)c1cc(Cl)c[nH]1`, the “Percent Effect” value is recorded as -16.48%.
With `Cc1nc(C)n(CC2CCCN2Cc2nc3ccccc3c(=O)[nH]2)n1` (configuration not stated), the “Percent Effect” value is -38.81%.
The same measure for `CCc1ccc(C(=O)N2CCC(Nc3ccc(C)nn3)CC2)o1`: 29.19%; for `Cc1c(C(=O)N2CCN(c3ccccn3)CC2)n(C)c2ccc(Cl)cc12`: 56.67%; for `O=S(=O)(NCCCn1cncn1)c1ccc2c(c1)OCCO2`: -20.65%.
`CC(C)c1nn(C)c(N(C)C)c1CNCC(O)c1ccccc1F` (configuration not stated): the “Percent Effect” value is 40.49%.
The same measure for `CC(C)(C)c1cc(NC(=O)CNC2CCc3ncnn3C2)on1` (configuration not stated): -1.762%; for `Cc1cnn(CCNCc2ccc(OCc3cccnc3)cc2)c1`: -17.94%.
For `Cc1cc(C)n(CC2CN(CC(=O)NC3(C#N)CCCC3)CCO2)n1` (configuration not stated), the “Percent Effect” value was -4.222%.
The result for `O=C(Cc1nc(-c2ccncc2)n[nH]1)N1CCOCC1` reads -3.393%.
The same measure for `Cn1cc(-c2c(C#N)c(N)nc3c2CCc2[nH]ccc2-3)cc1C#N`: 1.934%; for `COc1ccc2c(c1)CN(c1cc(N3CCCC3CO)ncn1)CC2` (configuration not stated): 24.46%; for `NC(=O)N1CCC(C(=O)NC2CCc3nccn3C2)CC1` (configuration not stated): -11.45%.
Turning to `OCCn1nnnc1Cc1ccc(Br)cc1`, the “Percent Effect” value is reported as 32.76%.
The same measure for `COC(=O)N1CCN2C[C@H](CO)[C@@H](c3ccccc3)[C@H]2C1`: 9.303%; for `CCOc1ccc(NC(=O)NCc2csc(NC)n2)cc1C`: 21.98%.
The result for `COC(=O)c1ccc(C(=O)NCC(O)c2cccn2C)cc1` (configuration not stated) reads 64.24%; that for `CC(C)COCCC(=O)Nc1ccc2oc(=O)n(CCN(C)C)c2c1`, -58.21%.
